# Reference: the supplement of paper PMC10338343
# ± gives the standard deviation. In all, about 6,200 sequences were measured (“pre-steady-state target cleavage rate”: median about 0.29, highest 2% from about 2 on). Many of the other results were omitted from the sample, so the highest values are more common in it than they were.
# Test system: MIWI (PIWIL1) piRISC loaded with piRNA #1 (30 nt)
# Assay: pre-steady-state target cleavage rate (min^-1); MIWI and MILI are mouse PIWI proteins and EfPiwi is from a freshwater sponge; tags in brackets are library labels; higher = faster piRNA-guided slicing of the target
# Settings: guide: piRNA #1 5'p-UGAGGUAGUAGGUUGUAUAGUAUCCAGAGG; auxiliary factor: 500 nM mouse GTSF1
# How it was run: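 The pre-steady-state cleavage rate was calculated from a burst-and-steady-state fit. Data came from Cleave-'n-Seq, in which […] transcribed, DNA-blocked target RNA library was mixed with 1 nM active affinity-purified piRISC carrying one synthetic guide, with or without 500 nM GTSF1 partner protein, in HEPES–potassium acetate buffer at 33 °C for 0–8 or 0–960 min. Uncleaved targets were sequenced and normalised to depth and to weakly complementary targets, three trials were pooled, and k3 was capped at 0.0001 min^-1.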
# 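Further: 1 nM active piRISC with 0.1 nM target library at 33 °C single turnover.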
row,Sequence,pre-steady-state target cleavage rate
1,CCUCUGGAUACUAUUCAACCUACUAGCUCA,1.37 ± 0.12
2,GCUCUGGAUACUAUACUACCUACAACCUCA,0.938 ± 0.086
3,GGAGUGGAUUCAAUACAACCUACUACCUCA,1.02 ± 0.071
4,GGUCUGGAUACUUAUCAACCUACUACCUCA,0.863 ± 0.11
5,GCUCUGGAUACUAUACUAACCUACUACCUCA,0.00667 ± 0.0041
6,GGACUGCUUACUAUACAACCUACUACCUCA,1.54 ± 0.14
7,GGAGUGGAUACUAUAGAACCUACUACCUCA,1.34 ± 0.076
8,GGUCUGCAUACUAUUCAACCUACUACCUCA,1.65 ± 0.12
9,GGAGAGGAUACUAUAGAACCUACUUCCUCA,0.00722 ± 0.0046
10,CCUCAGGAUACUAUACAACCUACUAGCUCA,1.13 ± 0.056
11,CCUCUGGAUACUAUACAACCUACUACCUCG [g2:g30:cont:t1G],1.32 ± 0.094
12,CCUACUGGAUACUAUACAACCUACUACCUCA,2.04 ± 0.11
13,CCUCUGCAUACUUUACAACCUACUACCUCA,2.13 ± 0.15
14,CCUCUGGAUACUAUACAACCUACUACCUCC [g2:g30:cont:t1C],2.18 ± 0.14
15,GGAGACCUAACUAUAGAACCUACUACCUGA,0.188 ± 0.066
16,GCACUGGAUACUAUACAUCCUACUACCUCA,1.88 ± 0.096
17,GCUCUGGAUACUAUACAACCUAAUACCUCA,1.55 ± 0.12
18,CCUCUGGAUACUAUACAACCUAUUACCUCA,2.07 ± 0.13
19,GGUCUGGUUACAAUACAACCUACUACCUCA,1.59 ± 0.12
20,GCUCUCGAUACUAAACAACCUACUACCUCA,1.81 ± 0.12
21,GGUCUCGAUACUAUUCAACCUACUACCUCA,1.86 ± 0.12
22,GGAGACCAUAACUAUACAACCUACUACCUCA,1.24 ± 0.089
23,CCUGUGGAUACUAUACAACCUACUACCUCA,1.86 ± 0.11
24,GCUCUGGAUACUAUACAACCUACUAUCUCA,2.32 ± 0.24
25,GCUCUGGCUACUAUACAACCUACUACCUCA,1.93 ± 0.099

row,Sequence,pre-steady-state target cleavage rate
1,GCACUGGAAACUAUACAACCUACUACCUCA,1.82 ± 0.089
2,GCUCUGGAUACUAUACAAGCUACUAGCUCA,0.745 ± 0.073
3,CCUCUGGAUACUAUGCAACCUACUACCUCA,2.09 ± 0.13
4,GGAGUGCAUUCUAUACAACCUACUACCUCA,1.32 ± 0.11
5,GGAGACCAUACUAAACAACCUACUACCUGA,0.604 ± 0.08
6,CCUCAGGUUACUAUACAACCUACUACCUCA,2.5 ± 0.16
7,GCUCUGGAUACUAUACAACGUACUUCCUCA,0.486 ± 0.045
8,CCUCUGGAUACUAUUACAACCUACUACCUCA,1.82 ± 0.12
9,GGAGACCUAUGUAUACAACCUACUCACCUCA,0.144 ± 0.027
10,GGUCUGGCUACUAUACAACCUACUACCUCA,1.99 ± 0.11
11,GGAGUGGAGACUAUACAACCUACUACCUCA,1.65 ± 0.099
12,GGACUGGAUACUAUACAACCUACUACCUCC [g2:g27:cont:t1C],1.42 ± 0.088
13,CCUCAGGAUUCUAUACAACCUACUACCUCA,2.24 ± 0.13
14,GGACUGGAUACUAUACAACCUCCUACCUCA,0.801 ± 0.052
15,GCUCGGGAUACUAUACAACCUACUACCUCA,1.5 ± 0.071
16,GGAGACGAUACUAUACAACAUACUACCUCA,1.16 ± 0.077
17,GCUCUGGAUACUAUACAACCUACUACCUCG [g2:g29:cont:t1G],1.29 ± 0.098
18,GCUCUGGAUACUAUACAACCUACUACCUCU [g2:g29:cont:t1U],2.16 ± 0.13
19,GCUCUGGAUACUAUACAACCUACUACCUUCA,1.9 ± 0.13
20,GCUCUGGAUACUAUACCAACCUACUACCUCA,0.392 ± 0.075
21,GCUGACGAUACUAUACAACCUACUACCUCA,1.84 ± 0.1
22,GGAGACGAUACUAUACAACCUACUACGUGA,0.348 ± 0.054
23,GGAGUGGUUACUAUACAACGUACUACCUCA,0.386 ± 0.027
24,CCUCUCGGAUACUAUACAACCUACUACCUCA,2.06 ± 0.15
25,GGAGACCUAACUAUACUACCUUCUACCUCA,0.00903 ± 0.0034

row,Sequence,pre-steady-state target cleavage rate
1,GCUCUGGAAUACUAUACAACCUACUACCUCA,1.92 ± 0.1
2,GGAGACCAUAUAUACAACCUACUACCUCA,0.184 ± 0.018
3,GGACUUGAUACUAUACAACCUACUACCUCA,1.73 ± 0.12
4,CCUCUGGUUACUAUACAACCUACUACCUCA,2.29 ± 0.13
5,GGAGACCUAUCUAUACAACCUACUACCUUA,0.905 ± 0.069
6,GGUCAUGGAUACUAUACAACCUACUACCUCA,1.85 ± 0.11
7,GGAGUGCAUACUAUACAACCUACUACGUCA,0.629 ± 0.053
8,GGUCUGGUUACUAUACAACCUACUACCUCA,1.87 ± 0.11
9,GAUCUGGAUACUAUACAACCUACUACCUCA,1.91 ± 0.097
10,CCUCUGGAUACUAUCCAACCUACUACCUCA,2.1 ± 0.14
11,CCCUCUGGAUACUAUACAACCUACUACCUCA,2.25 ± 0.12
12,GGAGACGAUACUAUAGAACCUACUACCUCA,1.14 ± 0.066
13,GCUCUGGAUAAUAUACAACCUACUACCUCA,2.07 ± 0.13
14,GCUCAGGAUACUAUACAACCUACUACCACA,1.75 ± 0.1
15,GGACUGGAUACUAUACAACCUACGUACCUCA,0.656 ± 0.089
16,GCUCUGGAUACUAUACAACCUACUACUUCA,2.26 ± 0.14
17,GGACUGGAUACUAUACAAGGUACUACCUCA,0.331 ± 0.036
18,CCUCUGGAUACUAAACUACCUACUACCUCA,1.24 ± 0.098
19,GGAGUCGGAUACUAUACAACCUACUACCUCA,1.45 ± 0.091
20,CCUCAGGAUACAAUACAACCUACUACCUCA,2.01 ± 0.12
21,GCUCUGGAUACUAUACAACCUACUAUCCUCA,1.51 ± 0.11
22,CCUCUGGAUACUAUUCAACCUACAACCUCA,1.62 ± 0.13
23,GGAGUGGAUACUAAUACAACCUACUACCUCA,1.4 ± 0.1
